Bioassay records deposited in PubChem by National Center for Advancing Translational Sciences (NCATS).
Pf growth 48h = P. falciparum growth inhibition at 48 hours (one generation); P. falciparum luciferase growth in erythrocytes, 48 h; Potency, µM (titrated, usually from 28.7 µM), without a hit: at the highest dose activity change, negative = inhibition, actives largely listed as inhibitors; actives 5.9% (n = 310,000); AID 504832
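Here the parasites carry a stable luciferase gene and grow inside erythrocytes in Albumax-based RPMI medium with compound for one erythrocytic cycle. Activity is scored as loss of luminescent signal.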
AmpC no deterg = AmpC beta-lactamase inhibition without detergent; P00811; AmpC nitrocefin hydrolysis, absorbance 480 nm, 0.0001% Triton; Potency, µM (series often up to 57.1 µM), without a hit: at the top dose activity change, negative = inhibition, actives largely listed as inhibitors; actives 0.52% (n = 330,000); AID 485341;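 note: plate controls were no compound for no effect and no enzyme for full effect; nearly all actives have a fitted effect of over 20% in size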
Target sequence (P00811 whole entry, looked up): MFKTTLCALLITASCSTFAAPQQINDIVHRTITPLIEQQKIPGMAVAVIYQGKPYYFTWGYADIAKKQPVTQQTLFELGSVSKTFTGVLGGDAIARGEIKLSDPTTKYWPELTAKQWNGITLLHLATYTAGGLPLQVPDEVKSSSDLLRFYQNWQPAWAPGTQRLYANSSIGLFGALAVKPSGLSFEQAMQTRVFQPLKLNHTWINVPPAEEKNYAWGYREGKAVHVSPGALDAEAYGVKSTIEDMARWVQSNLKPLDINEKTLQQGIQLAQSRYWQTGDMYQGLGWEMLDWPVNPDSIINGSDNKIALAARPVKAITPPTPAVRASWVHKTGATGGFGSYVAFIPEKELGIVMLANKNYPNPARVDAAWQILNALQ
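AmpC (5.3 nM in the dispensed reagent) in 20 mM phosphate pH 7.0 with 0.01% (detergent screen) or 0.0001% Triton X-100 was preincubated with compounds for 15 min at room temperature. Nitrocefin was then added from an 800 uM solution, and hydrolysis was followed at 480 nm.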
Pf growth 96h = inhibits malaria parasite growth, 96 h; P. falciparum luciferase reporter growth, 96 h; Potency, µM (top dose mostly 28.7 µM), without a hit: at the top dose activity change, negative = inhibition, usual class: inhibitors; actives 6.9% (n = 320,000); AID 504834
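Cell-based qHTS: luciferase-tagged P. falciparum in erythrocytes (2% hematocrit, 0.05% parasitemia final) incubated with compounds for 96 hours, 37 C, 5% CO2; luciferase detection reagent then added and luminescence measured.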
AMA1-RON2 inh = inhibitors of Plasmodium falciparum AMA1-RON2 interaction. Potency, µM (titrated, usually from 58.2 µM), inactives show top-dose activity change, negative = inhibition, usual class: inhibitors. actives 0.2% (n = 360,000). AID 720542. AlphaScreen AMA1-biotinylated RON2 peptide binding;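 note: 0% = vehicle wells and -100% = peptide control; nearly all actives have a fitted effect of over 45% in size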
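AMA1 (3D7) with his tag at 25 nM final met compounds first, then biotinylated RON2 peptide at 25 nM; detection used donor plus acceptor beads, 10 µg/mL apiece, read by AlphaScreen after 30 min at room temperature.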
HCV inhibitor = blocks hepatitis C virus | Potency, µM (titrated, usually from 41.8 µM), inactives show top-dose activity change, negative = inhibition, most hits filed as inhibitors | Huh7.5.1 HCVcc-Cre infection, luciferase reporter, 44 h | AID 651820 | actives 3.4% (n = 340,000)
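Infectious HCV cell culture screen: compound-treated cells (1,000/well, pre-plated 4 h) are infected with HCVcc-Cre at roughly 0.5 moi and grown 44 h. Infection is quantified by luciferase signal after 15 min substrate incubation at room temperature.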
AmpC detergent = blocks E. coli AmpC beta-lactamase in detergent assay; AID 485294; actives 0.041% (n = 370,000); AmpC hydrolysis of nitrocefin, absorbance 480 nm, 0.01% Triton; P00811; Potency, µM (titrated, usually from 114 µM), for the others: top-dose activity change, negative = inhibition, usual class: inhibitors;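 note: 0% = no-compound wells and -100% = no-enzyme wells; nearly all actives have a fitted effect of over 25% in size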
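AmpC (5.3 nM in the dispensed reagent) in 20 mM phosphate pH 7.0 with 0.01% (detergent screen) or 0.0001% Triton X-100 was preincubated with compounds for 15 min at room temperature. Nitrocefin was then added from an 800 uM solution, and hydrolysis was followed at 480 nm.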
* hit, by the source's call; [ ] = dose if it differs, or a comment. Only some compounds are listed: those with a hit (about 11% of all), similar ones and a draw of the others. Calls come from the whole dose curve; as a rule, active = well fitted curve in the direction sought with a large enough effect; inconclusive = small, poorly fitted or top-dose-only effect, or another doubt; inactive = no such curve, though single readings can be large; an effect the other way counts as inactive or inconclusive. Unless noted, % is set by controls: 0 for no effect and ±100 for the full control effect; potency is the fitted concentration of half-maximal effect.

Screening COc1ccc(CCNC(=O)c2cc(Sc3cccc(Cl)c3)nc3ccccc23)cc1OC returned AmpC detergent 8%.
Screening COC(=O)C1=C(C)Nc2ncnn2C1c1ccc(C)o1 (centres undefined) returned Pf growth 48h -13%, AmpC no deterg -15%, Pf growth 96h 10µM*, AMA1-RON2 inh -3%, HCV inhibitor 23% and AmpC detergent 0%.
Cc1c(C(=O)NCc2cccnc2)oc2ccc(S(=O)(=O)N3CC(C)CC(C)C3)cc12 (centres undefined) was read as Pf growth 48h inconclusive, AmpC no deterg inconclusive, Pf growth 96h 61%, AMA1-RON2 inh -3%, HCV inhibitor 13% and AmpC detergent 4%.
For O=C(Nc1cccc(Cl)c1)N(Cc1nc2ccccc2c(=O)[nH]1)C1CCCC1 the results were Pf growth 48h -8%, AmpC no deterg -24%, Pf growth 96h 4%, AMA1-RON2 inh 59%, HCV inhibitor -12% and AmpC detergent -16%.
For C=CCOC(=O)C1=C(C)NC(SCC)=C(C#N)C1c1ccc(Cl)cc1 (centres undefined) the results were Pf growth 48h inconclusive, AmpC no deterg -19%, Pf growth 96h 10µM*, AMA1-RON2 inh -1%, HCV inhibitor 10µM* and AmpC detergent -9%.
`CCCn1nc(C(=O)NNC(=O)c2cccc(S(=O)(=O)NC(C)C)c2)c2ccccc2c1=O` gave Pf growth 48h 3.3µM*, AmpC no deterg -24%, Pf growth 96h 1.2µM*, AMA1-RON2 inh 62%, HCV inhibitor inconclusive and AmpC detergent -4%.
Cc1cc(C)n(-c2nc(NC(C)(C)C)nc(NC(C)(C)C)n2)n1 was read as Pf growth 48h inconclusive, AmpC no deterg -19%, Pf growth 96h 16%, AMA1-RON2 inh 15%, HCV inhibitor inconclusive and AmpC detergent -4%.
`COc1ccc(F)cc1CSc1nnnn1-c1ccc(O)cc1` gave Pf growth 48h 10%, AmpC no deterg -37%, Pf growth 96h -11%, AMA1-RON2 inh 2%, HCV inhibitor inconclusive and AmpC detergent inconclusive.
For COc1cc(SC#N)ccc1N=Cc1c(C)[nH]n(-c2ccc(C)c(C)c2)c1=O the results were Pf growth 48h 5.2µM*, AmpC no deterg -15%, Pf growth 96h -28%, AMA1-RON2 inh 0%, HCV inhibitor inconclusive and AmpC detergent -12%.
C#CCOCCOCCOCCNc1nc(N2CCN(C(=O)CCCCCCCCCCNC(=O)[C@H]([C@@H](C)CC)n3cc(CCCCN=C(N)N)nn3)CC2)nc(N2CCN(C(=O)CCCCCCCCCCNC(=O)[C@H]([C@@H](C)CC)n3cc(CCCCN=C(N)N)nn3)CC2)n1 was read as Pf growth 48h 3.7µM*, AmpC no deterg 227%, Pf growth 96h 4.1µM*, HCV inhibitor inconclusive and AmpC detergent 7%.
`Cn1cccc1/C=C1\CCC/C(=C\c2cccn2C)C1=O` gave AmpC no deterg 105%, Pf growth 96h -8%, AMA1-RON2 inh inconclusive, HCV inhibitor 13µM* and AmpC detergent 0%.
For [O-]/C(=C(\C(=S)Nc1cccc2ccccc12)[n+]1ccccc1)c1ccc2c(c1)OCCO2 the results were AmpC no deterg -4%, Pf growth 96h 5.9µM*, AMA1-RON2 inh -12%, HCV inhibitor -12% and AmpC detergent -9%.
`COc1cc2c(cc1OC)/C(=C/C(=O)c1ccc(C)cc1)NCC2` gave Pf growth 48h inconclusive, AmpC no deterg 35%, Pf growth 96h inconclusive, AMA1-RON2 inh -3%, HCV inhibitor -24% and AmpC detergent inconclusive.
Screening CCN(CCCNC(=O)c1ccc(Sc2ccc(F)cc2)c(NC(C)=O)c1)c1ccccc1 returned AmpC detergent 7%.
O=C(NC(Cc1ccccc1)C(=O)O)/C(=C\c1ccco1)NC(=O)c1ccc(Br)cc1 (centres undefined) was read as Pf growth 48h 18%, AmpC no deterg -18%, Pf growth 96h 46%, AMA1-RON2 inh -13%, HCV inhibitor 14% and AmpC detergent 2%.
